# Measurements taken from PubChem BioAssay AID504385 (National Center for Advancing Translational Sciences (NCATS), 2011).
# The source made the active and inactive calls. The rule behind the calls is not given here.
# Target: Lutropin-choriogonadotropic hormone receptor (Homo sapiens) (UniProt P22888)
# Test: Counterscreen for antagonists of the thyroid stimulating hormone receptor: ELISA activity in a Luteinizing Hormone Receptor cell line
# Settings: HEK293 LHR cells, LH-induced cAMP ELISA
# Excerpt: TSH is an alpha/beta heterodimeric glycoprotein hormone secreted from the anterior pituitary gland which belongs to the glycoprotein hormone family. The actions of TSH are mediated by a seven-transmembrane receptor, which upon TSH binding couples preferentially to the G-alpha (s) protein (Gs), resulting in activation of adenylate cyclase and increase in cyclic adenosine 3', 5' monophosphate (cAMP). The TSH receptor (THSR) is mainly expressed in thyroid follicular cells and regulates their growth and function. This cell based assay was conducted on a TSHR transfected HEK 293 cell line, measuring cAMP stimulation using antibody-based Homogeneous Time Resolved Fluorescence (HTRF). Our goal is to identify small molecules that will inhibit (antagonize) the thyroid-stimulating hormone receptor (TSHR), a member of the 7 transmembrane-spanning receptor (7TMR) family of cell surface receptors. TSHR-mediated hyperthyroidism is important in thyroid pathology. The development of small molecule antagonists of TSHR may lead to therapeutic approaches for TSHR-mediated hyperthyroidism caused by constitutively activating mutations or stimulating auto-antibodies associated with Graves' disease. Graves' disease is the leading cause of hyperthyroidism and is caused by autoantibodies that stimulate TSHR (TsAbs) causing thyroid growth and unregulated overproduction of thyroid hormones and existing treatments have liabilities (agranulocytosis). In addition, TSHRs are known to be expressed in multiple extrathyroidal tissues including bone, brain, kidney, testis, fat and cells of the immune system but the role of the TSHR in these tissues is not clear. Therefore, TSHR antagonists/inverse agonists could be used as probes of extrathyroidal TSHR function. Finally, TSHR inverse agonists, which are a subclass of antagonists that inhibit agonist-independent (or basal or constitutive) TSHR signaling, could be used to inhibit TSH-independent signaling in patients with recurrent or metastatic thyroid cancer who are receiving thyroid hormone to suppress TSH. In order to confirm specificity of the compounds to the TSHR, a confirmatory assay was conducted on a similar family member, the Luteinizing Hormone Receptor, transfected into a HEK 293 cell line, using an orthogonal detection technology to measure cAMP stimulation: an ELISA based cAMP competition assay using cAMP-Screen Direct System (Applied Biosystems, Foster City, CA)/
# Transiently transfected HEK-EM 293 cells or cells stably expressing LHR were seeded into 96-well plates at a density of 7 x10^4 cells per well in DMEM containing 10% FBS. Cells were cultured for 24 h before incubation for 20 min in HBSS/10 mM HEPES (pH 7.4). To determine the effect of the compound on LH induced LHR activity, cells were incubated for 20 min with the compound in HBSS/HEPES without IBMX and subsequently for 40 min with bovine LH (Sigma) and the compound in HBSS/HEPES supplemented with 1 mM IBMX at 37 C. The levels of cAMP in cells incubated in HBSS/HEPES without IBMX were subtracted in all experiments. After aspiration of the incubation medium, cells were lysed using lysis buffer of the cAMP-Screen Direct system (Applied Biosystems, Foster City, CA). The cAMP content of the cell lysate was determined using the method described in the manufacturer's protocol. The chemiluminescence signal was measured in a VICTOR3 V 1420 multilabel counter (PerkinElmer, Norwalk, CT). The potency (IC50) of the ligands were obtained from dose-response curves by data analysis with GraphPad Prism 4 for Windows.
# Lutropin-choriogonadotropic hormone receptor (Homo sapiens), sequence (P22888 whole entry, looked up): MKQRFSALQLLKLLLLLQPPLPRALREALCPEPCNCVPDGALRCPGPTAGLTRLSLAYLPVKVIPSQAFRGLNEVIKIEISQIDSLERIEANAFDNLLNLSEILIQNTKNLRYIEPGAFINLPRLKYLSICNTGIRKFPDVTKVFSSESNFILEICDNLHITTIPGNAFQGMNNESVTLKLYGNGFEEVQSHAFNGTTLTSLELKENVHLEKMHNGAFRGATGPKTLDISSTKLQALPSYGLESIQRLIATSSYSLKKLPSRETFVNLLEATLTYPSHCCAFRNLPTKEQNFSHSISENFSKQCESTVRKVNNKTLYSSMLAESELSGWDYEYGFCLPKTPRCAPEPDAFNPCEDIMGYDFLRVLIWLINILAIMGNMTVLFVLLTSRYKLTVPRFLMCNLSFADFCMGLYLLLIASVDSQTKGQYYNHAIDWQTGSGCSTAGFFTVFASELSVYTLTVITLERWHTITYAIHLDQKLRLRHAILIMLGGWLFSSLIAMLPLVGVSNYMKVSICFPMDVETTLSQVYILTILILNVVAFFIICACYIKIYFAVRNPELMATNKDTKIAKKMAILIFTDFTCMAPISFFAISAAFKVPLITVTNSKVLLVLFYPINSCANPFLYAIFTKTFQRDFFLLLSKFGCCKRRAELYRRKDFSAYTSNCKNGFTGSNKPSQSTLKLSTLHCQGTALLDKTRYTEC
SMILES,outcome,IC50
COc1ccc(C2Nc3ccccc3C(=O)N2Cc2ccc(C)o2)cc1COc1c(C)cccc1C (configuration not stated),inactive,
COc1ccc(C2Nc3ccccc3C(=O)N2Cc2ccco2)cc1COc1c(C)cc(NC(C)=O)cc1C (configuration not stated),inactive,
COc1ccc(C2Nc3ccccc3C(=O)N2Cc2ccco2)cc1CSc1c(C)cccc1C (configuration not stated),inactive,
COc1ccc(C2Nc3ccccc3C(=O)N2Cc2ccco2)cc1COc1c(C)cccc1C (configuration not stated),,0.48 µM (active)
CCc1cccc(CC)c1OCc1cc(C2Nc3ccccc3C(=O)N2Cc2ccco2)ccc1OC (configuration not stated),inactive,
Cc1cccc(C)c1OCc1cccc(C2Nc3ccccc3C(=O)N2Cc2ccco2)c1 (configuration not stated),inactive,
COc1ccc(C2Nc3ccccc3C(=O)N2Cc2cccnc2)cc1COc1c(C)cccc1C (configuration not stated),inactive,
